Screens deposited in PubChem by National Center for Advancing Translational Sciences (NCATS).
Rows were chosen to be rich in hits. Some 7.3% of all compounds tested hit in one or more screens of this group.
NPC1 prom act = NPC1 promoter activation | Potency, µM (titrated, usually from 9.22 µM), for inactives: top-dose activation, actives largely listed as activators | Huh7 NPC1 promoter luciferase reporter, 24 h | AID 485313 | 320,000 tested, 2.4% active; also: % of control where 0% means no effect; nearly all actives have a fitted effect of over 60% in size
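In 1536-well qHTS, Huh7 cells harboring an NPC1 promoter–luciferase construct received compound for 24 h; activation was quantified by luminescence following luciferase reagent addition.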
ELG1 genotox = genotoxicity induction in ELG1-luciferase HEK293T cells | HEK293T ELG1-luciferase reporter, luminescence, 16 h | Potency, µM (titrated, usually from 46 µM), for inactives: at the highest dose activity change, positive = activation, actives largely listed as activators | 330,000 tested, 1.3% active; also: % of control where 0% means no effect; nearly all actives have a fitted effect of over 60% in size
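Reporter readout depends on ELG1 protein level, which increases with genetic stress. After 16 hr compound exposure at 37 °C, luciferase activity was quantified using ONE-Glo.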
FLuc modulator = firefly luciferase modulation, counter-screen for miR-21 project. P08659. 360,000 tested, 6.9% active. purified FLuc, Km substrates, luminescence inhibition. AID 588342. Potency, µM (highest dose often 57.5 µM), without a hit: at the top dose activity change, negative = inhibition, most hits filed as inhibitors;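 also: plate controls were vehicle for no effect and reference inhibitor for full effect; nearly all actives have a fitted effect of over 55% in size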
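Purified P. pyralis luciferase, 10 nM final, with Km-level 10 uM D-luciferin and 10 uM ATP in 50 mM Tris acetate pH 7.5, 10 mM Mg acetate, 0.01% Tween-20, 0.05% BSA; 6-point qHTS titration about 60 µM downward; luminescence read.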
p53 reactivator = mutant p53 re-activation in reporter cells; H1299 p53-A138V BP100-luciferase reporter, luminescence, 24 h; Potency, µM (series often up to 92.2 µM), for the others: at the top dose activity change, positive = activation, actives largely listed as activators; 320,000 tested, 0.063% active; also: % of control where 0% means no effect; nearly all actives have a fitted effect of over 45% in size
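p53-null H1299 cells stably carrying temperature-sensitive p53-A138V and a BP100-luciferase reporter were pinned with compounds (4-point, 1:5 series) and held 24 hrs at 37 deg C. Luminescence was read 10 min after detection reagent.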
SMN2 splice enh = SMN2 splice variant enhancement. HEK293 SMN2-luciferase splicing reporter, luminescence, 30-36 h. 210,000 tested, 2.8% active. Potency, µM (doses to about 46.1 µM), for the others: at the top dose activity change, positive = activation, actives largely listed as activators. AID 1458; also: % of control where 0% means no effect; nearly all actives have a fitted effect of over 55% in size
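qHTS luciferase splicing reporter: luminescence rises when SMN2 exon 7 is included in transfected HEK293 cells. Compound exposure lasted 30-36 h at 37C, with 4.5 mM final sodium butyrate as control, followed by a ONE-Glo read.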
Rab9 prom act = activators of Rab9 promoter | Huh7 Rab9 promoter-luciferase reporter, luminescence, 24 h | Potency, µM (top dose mostly 9.22 µM), for inactives: at the highest dose activation, negative = inhibition, most hits filed as activators | 320,000 tested, 2.8% active | AID 485297; also: % of control where 0% means no effect; nearly all actives have a fitted effect of over 60% in size
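Rab9 promoter-driven luciferase in stably transfected Huh7 cells; 1500 cells/well rested 2 h, exposed to compound in DMSO for 24 h at 37 °C, 5% CO2. Luminescence read 10 min after adding luciferase reagent at ambient temperature.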
Starred values were filed as active, the others as inactive; ? = inconclusive; . = no result shown. Calls follow the shape of the dose curve; as a rule, active = well fitted curve in the direction sought with a large enough effect; inconclusive = small, poorly fitted or top-dose-only effect, or another doubt; inactive = no such curve, though single readings can be large; an effect the other way counts as inactive or inconclusive. Potency is read from the fitted curve at half-maximal effect.

SMILES	NPC1 prom act	ELG1 genotox	FLuc modulator	p53 reactivator	SMN2 splice enh	Rab9 prom act
Nc1nc2sc3c(c2cc1C(=O)N1CCOCC1)CCCC3	8%	3%	17µM*	12%	4%	10%
CCCCCCc1cc2cc(C(N)=O)c(=N)oc2cc1O	2%	-8%	17µM*	5%	-2%	-1%
CCCCNC(=O)c1cc(-c2ccc3c(c2)OCO3)on1	3.5µM*	?	2.7µM*	?	.	2µM*
O=C(/C=C/c1ccc(-c2cccc([N+](=O)[O-])c2)o1)N1CCOCC1	?	?	?	-3%	.	4µM*
COc1ccc(Cn2ccc3nc(C)c(C(=O)Nc4ccc(OC)cc4OC)cc3c2=O)cc1	.	.	1%	.	.	.
COc1cccc(C(=O)Nc2nc3ccccc3[nH]2)c1	0.56µM*	0.37µM*	0.76µM*	6%	?	0.71µM*
C=CCNC(=O)CCc1nnc(C2(c3ccc(Cl)cc3)CCC2)o1	29%	?	17µM*	?	8.9µM*	3.2µM*
N[C@@H](C(=O)O)[C@@H](CC(=O)O)c1ccc(Cl)cc1	.	.	.	.	-4%	.
COc1cccc(/C=N/NC(=O)c2ccc(-c3ccccc3)cc2)c1O	-33%	2%	2%	16%	-78%	-29%
O=c1c2c(nc3cc(-c4ccc(Br)cc4)[nH]n13)CCCC2	-3%	-3%	7%	-1%	.	-2%
Clc1ccc(-n2ncc3c(N4CCCCCC4)ncnc32)cc1	-11%	0.15µM*	0.19µM*	-7%	-101%	-18%
C(=C\c1ccc2ccccc2n1)/c1ccccc1	2.8µM*	?	0.076µM*	1%	.	0.5µM*
CCN(CC(=O)NC(=O)Nc1ccccc1F)Cc1ccccc1	-8%	18µM*	2%	1%	.	1%
Cc1cc2oc(=O)c(CC(=O)NCCc3ccccc3F)c(C)c2c2occ(C(C)(C)C)c12	.	.	?	.	-2%	.
Cc1ccc(/C=N/Nc2ccc(Cl)nn2)cc1	1.8µM*	?	?	6%	.	3.2µM*
O=C(OCCN1CCOCC1)c1ccc(Cl)cc1Cl	1%	9%	24µM*	.	.	-1%
Cc1ccccc1NC(=O)CN1C(=O)CCn2nc(-c3cccn3C)cc21	.	.	-3%	.	.	.
O=C1C=CC2=C3c4cc(O)c(O)cc4C[C@]3(O)COC2=C1	.	.	.	.	-8%	.
CC(C)c1ccc(NC(=O)C2CCCN2S(=O)(=O)c2ccc3nc(-c4ccccc4)[nH]c3c2)cc1 (configuration not stated)	.	.	-7%	.	.	.
COc1ccc(NS(=O)(=O)NC(=O)c2c(C)n(C)c3ccccc23)cc1	0%	3%	-7%	9%	.	0%
COc1ccc(/C=C/C(=O)c2c(O)c(OC)c3occc3c2OC)cc1	-6%	-5%	?	-3%	.	-1%
Cc1ccc(-c2noc(-c3cccnc3N(C)Cc3ccc(Cl)cc3)n2)cc1	.	.	0%	.	.	.
CN(C)C(=O)Nc1cnc2ccccc2c1	-1%	6%	-14%	26%	0%	3%
COc1ccccc1CN1CC[C@@]2(CCCN(S(C)(=O)=O)C2)C1	.	.	.	.	-5%	.
O=C(Nc1ccc(Br)cc1F)c1ncoc1-c1ccco1	.	.	-7%	.	.	.
CNC(=O)COC(=O)COc1ccc2c(C)cc(=O)oc2c1	-2%	20%	1%	-2%	-11%	-3%
C=CCOc1ccc(C(=O)NC2CCCCC2)cc1	?	?	12µM*	25%	.	?
